Screening results from PubChem BioAssay.
Rows were chosen to be rich in hits. Some 12% of all compounds tested hit in one or more screens of this group.
FMDV antiviral: High Throughput Screening for Foot and Mouth Disease Virus Antivirals; AID 1159524, 2015; FMDV antiviral cell-based qHTS; Potency, µM (series often up to 57.9 µM), for inactives: top-dose activity change, negative = inhibition, usual class: inhibitors; hit rate 1.2% among 410,000; calls by dose curve; tested in HEK293T cells; note: read-out not given here; potency is the fitted concentration of half-maximal effect; % is set by controls: 0 for no effect and ±100 for the full control effect; nearly all actives have a fitted effect of over 45% in size
Cycloheximide cs: Cycloheximide Counterscreen for Small Molecule Inhibitors of Shiga Toxin. cell reporter, cycloheximide protein synthesis inhibition counterscreen. max response, %. hit rate 12% among 300,000; in the data active = max response mostly above about 13%, no sharp cut-off; inactive = mostly below about 14%; note: read at 38.3 µM for the half of the compounds with a filed dose; 0% is about no effect
Shiga inhibitor: A qHTS for Small Molecule Inhibitors of Shiga Toxin; Vero cells, Shiga toxin protein synthesis inhibition reporter; inhibition, % at 38.7 µM; hit rate 9.2% among 290,000; AID 2315, 2010; in the data active = inhibition mostly above about 28%, no sharp cut-off; inactive = mostly below about 43%; note: 0% is about no effect
Sm TGR block: qHTS Assay for the Inhibitors of Schistosoma Mansoni Peroxiredoxins; Schistosoma mansoni thioredoxin glutathione reductase (TGR), Q962Y6; purified TGR, DTNB reduction, TNB absorbance 405 nm; Potency, µM (series often up to 114 µM), without a hit: top-dose activity change, negative = inhibition, hits mostly inhibitors; hit rate 3% among 360,000; active = well fitted inhibition curve with a large enough effect; inconclusive = small, poorly fitted or top-dose-only effect; inactive = no such curve, though single readings can be large or run the other way; note: potency is the fitted concentration of half-maximal effect; % is set by controls: 0 for no effect and ±100 for the full control effect; nearly all actives have a fitted effect of over 60% in size
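First, TGR (20 nM dispensed) and NADPH were mixed with compound. Second, a 15 min room-temperature incubation followed. Third, further NADPH and then DTNB were added to start the reaction. Finally, TNB absorbance was monitored kinetically.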
Active calls of the source: *; ? = inconclusive; nt = no result given; + = active, no number; ! = not confirmed by another sample; [ ] = dose if it differs, or a comment.

SMILES | FMDV antiviral | Cycloheximide cs | Shiga inhibitor | Sm TGR block
CN(C)C(Cc1ccc(Cl)cc1)C(=O)c1ccccc1 (stereo unspecified) | 24.8% | 24.3* | 50.4* | -5.1%
O=C(c1cc2ccccc2oc1=O)N(Cc1cccc(Br)c1)C1CCS(=O)(=O)C1 (stereo unspecified) | 11.2% | 15.4* | 30.8 | 4.1%
Cc1cc(C)c(NC(=O)c2cc(S(=O)(=O)N3CCOCC3)ccc2F)c(C)c1 | 1.5% | 5.3 | -1.3 | 1.7%
CCn1cc(C(=O)N2CCN(c3ccccc3F)CC2)c(=O)c2cc(S(=O)(=O)N(C)C3CCCCC3)ccc21 | 21.8% | nt | nt | -0.2%
COC(=O)c1ccc(CN2C(=O)NC3(CCC(C)CC3)C2=O)o1 (stereo unspecified) | 0.0% | -3.9 | -6.0 | 0.0%
CC1(C)C2CCC1(CS(=O)(=O)N1CCCc3ccccc31)C(=O)C2 (stereo unspecified) | 36.4% | 18.1* | 22.2 | -18.6%
[O-][N+]1=c2ccc(Nc3ccccc3)cc2=NC12CCCCC2 | -7.5% | 50.8* | 88.8* | -19.2%
Cc1nc2c(-c3ccccc3)c(C)nn2c(N)c1-c1ccccc1 | 10.8% | 49.3* | 28.6* | -8.5%
Cc1ccc(-c2nnc(SCc3ccccc3F)o2)cc1 | 9.8% | 44.0* | 63.3* | -1.6%
Cc1nc2ccc(NC(=O)N3CCSCC3)cc2s1 | 48.7% | 18.0* | 75.8 | 18.0%
O=c1cc(-c2cccc(Br)c2)oc2cccc(O)c12 | 17.2% | -3.4 | -6.8 | -29.8%
COc1ccccc1-c1cc(C(=O)NC(C)c2ccccc2)no1 (stereo unspecified) | 22.9% | 7.3 | -17.8 | -13.6%
CC(C)C(=O)Nc1cccc(-c2cnc3ccccc3n2)c1 | 51.6% | 21.4* | 35.2 | -2.7%
O=C(CN1C(=O)c2ccccc2S1(=O)=O)c1ccc(F)cc1 | -67.6% | -6.2 | -12.4 | -8.4%
CCOC(=O)N1CCN(c2ccc(C(F)(F)F)cn2)CC1 | -12.7% | 20.5* | 27.8 | 5.2%
CCOC(=O)c1ccc(NS(=O)(=O)c2ccc3[nH]c4c(c3c2)CCCCC4)cc1 | 24.2% | nt | nt | -0.8%
CCC(=O)c1c[nH]c(C(=O)NCCc2ccccn2)c1 | 30.8% | 25.6* | 42.2 | 6.7%
Cc1ccc(S(=O)(=O)c2c(Nc3cc(F)ccc3F)sc(C(=O)c3ccc(F)cc3)c2N)cc1 | ? | nt | nt | -7.0%
Cn1c(COc2ccc(Br)cc2)nnc1SC1CCc2ccccc2C1=O (stereo unspecified) | 31.6µM* | 7.7 | 3.9 | ?
C(#Cc1ccccc1)CN1CCOCC1 | 13.8% | 31.0* | 96.2* | -1.3%
CCc1ccc(OCc2nc(-c3ccccn3)no2)c(Br)c1 | nt | 29.0* | 23.8 | -10.6%
CC(C)c1ccc(NC(=O)CN(C)S(=O)(=O)c2ccc3c(c2)n(C)c(=O)c(=O)n3C)cc1 | -15.6% | nt | nt | 5.8%
CCc1ccc(-c2nc(CSCC(=O)N3CCN(c4ccccn4)CC3)c(C)o2)cc1 | 20µM* | 0.4 | -9.9 | -1.7%
Cc1cccc(-n2cnc3sc(C)c(C)c3c2=O)c1 | 6.0% | 4.7 | 19.9 | 15.2%
CC(=O)Nc1cccc(-c2nc3ccccc3o2)c1 | 39.8% | 27.7* | 40.1* | -12.4%
SMILES | FMDV antiviral | Cycloheximide cs | Shiga inhibitor | Sm TGR block
CCOC(=O)c1ccc(-c2nnc(-c3ccc(Cl)cc3Cl)o2)cc1 | 8.1% | 9.6* | 21.6 | 5.2%
COC(=O)c1ccc(OCc2nc(N)nc(N3CCOCC3)n2)cc1 | 3.9% | -6.0 | 24.4 | -22.2%
CCOC(=O)c1cc2sccc2n1CC(=O)N1CCCc2ccccc21 | nt | 12.8 | 28.4 | -20.7%
CC[C@@H](C)[C@@H](N)C1=N[C@H](C(=O)N[C@@H](CC(C)C)C(=O)N[C@@H](CCC(=O)O)C(=O)N[C@@H](C(=O)N[C@@H]2CCCCNC(=O)[C@@H](CC(N)=O)NC(=O)[C@@H](CC(=O)O)NC(=O)[C@@H](Cc3cnc[nH]3)NC(=O)[C@@H](Cc3ccccc3)NC(=O)[C@@H]([C@H](C)CC)NC(=O)[C@@H](CCCN)NC2=O)[C@@H](C)CC)CS1 | -8.4% | nt | nt | nt
CCN(CC)S(=O)(=O)c1ccc(C(=O)Nc2ccc3c(c2)OCCO3)cc1 | ? | 20.2* | 38.3 | ?
Cc1ccc(Cl)cc1NC(=O)Cn1c(=O)oc2cc(S(=O)(=O)N3CCCCCC3)ccc21 | -23.2% | nt | nt | 7.6%
CCc1nnc2c(Nc3cccc(F)c3)nc3ccc(C(=O)c4ccccc4)cc3n12 | -4.9% | nt | nt | 6.8%
CCOc1ccc(-c2cc(C(=O)N3CCN(c4ccc(C)cc4)C(C)C3)c3ccccc3n2)cc1 (stereo unspecified) | 28.2% | nt | nt | 3.6%
O=C(Cn1c(=O)n(Cc2nc(-c3ccccc3)no2)c(=O)c2ccccc21)Nc1cccc(C(F)(F)F)c1 | 20µM* | nt | nt | 9.3%
COc1ccc(Nc2ncnc3sccc23)c(OC)c1 | 8.3% | 9.0 | 18.5 | 5.3%
COc1ccc(C)cc1NC(=O)CCn1nc(C)cc1C | -6.7% | nt | nt | 1.2%
Cc1ccc(NC(=O)N2CCc3ccccc32)cc1C | -33.9% | 31.1* | 97.6* | 5.8%
C#CC[N+]1(CC#Cc2ccccc2)CCOCC1 | -5.2% | 16.5* | 26.2 | -32.6%
CCOC(=O)COc1ccc(-c2nnn(CC(=O)Nc3ccccc3)n2)cc1 | -3.4% | nt | nt | -2.9%
CCOC(=O)c1cc2c(=O)n3ccccc3nc2n(Cc2ccco2)c1=NC(=O)c1cc(C)cc(C)c1 | 0.0% | nt | nt | -15.8%
Cn1c(SCC(=O)c2ccccc2)nnc1-c1ccc(O)cc1 | 52.6% | 35.2* | 67.5* | 0.6%
O=C(N/N=C1\CCc2ccccc21)c1ccccc1O | -32.6% | 49.0* | 79.9* | -14.8%
CCCCn1c(N)c(N(CCOC)C(=O)CSCc2c(C)noc2C)c(=O)[nH]c1=O | -11.1% | -5.6 | -3.7 | 79.4µM*
Cc1cc(OCC(=O)N2CCCC2)cc(C)c1Cl | -0.1% | 9.4* | -1.6 | 7.0%
CC(=O)Nc1ccc(C(=O)N2CCCC(c3nc(SCc4ccccn4)ncc3C)C2)cc1 (stereo unspecified) | -2.8% | nt | nt | nt
S=C(NCCc1ccccc1)N1CCN(C(c2ccccc2)c2ccccc2)CC1 | 3.5% | 2.2 | 13.4 | ?
COC(=O)c1scc(-c2ccc(C)cc2)c1S(=O)(=O)N1CCN(c2cccc(OC)c2)CC1 | 0.0% | nt | nt | 2.9%
CC(Sc1ccsc1[N+](=O)[O-])C(=O)NCc1ccco1 (stereo unspecified) | -7.1% | -3.7 | 10.7 | 22.4µM*
CC(=O)Nc1ccc(NC(=O)CCc2c(C)nc3c(c(C)nn3-c3ccc(C)cc3)c2C)cc1 | -12.7% | nt | nt | 5.9%
COCCn1c(=O)c(-c2cc(F)cc(F)c2)nc2cnc(Oc3cccc(Cl)c3)nc21 | -16.8% | nt | nt | nt
COc1ccc(C(=O)NC(=S)N2CCC(C)CC2)cc1 | 22.9% | 25.6* | 41.3 | -4.1%
COC(=O)c1c(-c2ccc(C)cc2)csc1NC(=O)C1CC=CCC1C(=O)O (stereo unspecified) | 28.2% | 10.3 | + | -5.2%
COc1ccc(-n2cnc3cc(NC(=O)c4ccco4)ccc32)cc1 | 27.4% | 20.8 | -10.3 | 6.0%
